Each structure is given as a SMILES string. The whole screen tested about 420,000 compounds, of which about 64,000 (15%) were called active. Not shown: some 27% with an inconclusive outcome. These entries were drawn from the full list. Where a call stands in place of a potency, no number is given. Values without a mark were called inactive. Calls follow the shape of the dose curve; as a rule, active = well fitted inhibition curve with a large enough effect; inconclusive = small, poorly fitted or top-dose-only effect; inactive = flat fitted curve, though single readings scatter.
Potency is read from the fitted curve at half-maximal effect.

The assay can be described thus: qHTS for Inhibitors of human tyrosyl-DNA phosphodiesterase 1 (TDP1): qHTS in cells in absence of CPT. Also: nearly all actives have a fitted effect of over 55% in size. Particulars: DT40 Tdp1-/- hTDP1 cells, no CPT, ATP luminescence, 48 h; activity change, negative = growth inhibition: at 46.2 µM (top of the series). In a few lines:
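A cellular qHTS used chicken DT40 cells lacking endogenous Tdp1 but carrying stably transfected human TDP1. Compounds were applied without camptothecin, and cell growth kinetics were judged by ATP-dependent luminescence after ≥48 hr.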
In general terms: qHTS replaces the single test concentration by a dilution series.
Take `CCOC(=O)c1ccccc1NC(=O)c1sc2nc(-c3ccc(F)cc3)cn2c1C`: the Potency entry is “inactive”.

As for `O=C(CCS(=O)(=O)c1cc(Br)cc2c1N(C(=O)C1CC1)CC2)Nc1ccc(Br)cc1F`, the Potency entry is “inactive”.

With `O=C(CN(Cc1ccccc1)C(=O)c1ccc2c(c1)OCCO2)NCc1ccc2c(c1)OCO2`, the Potency entry was “inactive”.

For the compound `CCCCNC(=O)c1nc(C2CCN(S(=O)(=O)c3ccc(F)c(F)c3)CC2)oc1-c1cccc(C(F)(F)F)c1`, the Potency entry is “inactive”.

Turning to `NC(=O)c1cc(-c2cccnc2)nc2ccc(Br)cc12`, the Potency result was “inactive”.

For the compound `O=C(NCc1ccco1)/C(=C\c1cccc([N+](=O)[O-])c1)NC(=O)c1ccco1`, the Potency result was “inactive”.

Regarding `CCc1ccc(Nc2n[n+](-c3ccccc3)c(-c3cccc(Cl)c3Cl)s2)cc1`, the Potency is 16.4 µM (active).

Consider `CCN(CC(=O)Nc1ccc(OC)cc1)C(=O)CSCc1ccc(C)cc1`, for which the Potency result is “inactive”.

With `Cc1ccc(NC(=O)CSc2nnc(-c3cnccn3)n2Cc2ccco2)cc1C`, the Potency entry was “inactive”.

Consider `O=C(CN1CCN(c2ccccn2)CC1)N1CCc2ccccc21`, for which the Potency entry is “inactive”.

Take `Cc1nc2ccc(NC(=S)N3CCC(C)CC3)cc2nc1C`: the Potency result is “inactive”.

Consider `CN(C)C(=O)CSc1n[nH]c(-c2ccco2)n1`, for which the Potency result is “inactive”.

In the case of `Cc1ccc(C(=O)NCC(=O)OCC(=O)Nc2cccc(S(=O)(=O)N3CCCC3)c2)cc1C`, the Potency entry was “inactive”.

Consider `O=c1c(CCc2ccccc2)nc2cnc(N3CCNCC3)nc2n1Cc1cccs1`, for which the Potency result was “inactive”.

With `Cc1ccc(-n2c(-c3ccc(Cl)cc3)n[nH]c2=S)cc1`, the Potency result was “inactive”.

As to `C=CCn1c(COc2ccccc2C)nnc1SCC(=O)O`, the Potency result was “inactive”.

For `CCOC(=O)C1=CC[C@@H](c2ccccc2)N(S(=O)(=O)c2ccc(C)cc2)[C@H]1c1ccc(CC)cc1`, the Potency was 16.4 µM (active).

As to `Cc1c(NC(=O)CSc2nnc(-c3cccnc3)n2N)c(=O)n(-c2ccccc2)n1C`, the Potency entry was “inactive”.

Take `NC(=O)N/N=C\c1cccs1`: the Potency entry was “inactive”.

For the compound `NNC(=O)CNC(c1ccccc1)c1cc(Cl)ccc1NC(=O)c1ccccc1` (stereo not drawn), the Potency entry was “inactive”.

As for `CCC(C)(C)NC(=O)C1c2ccccc2Oc2ccccc21`, the Potency result is “inactive”.

On to `Cc1[nH]c(N)nc(=S)c1CCCNc1ccccc1`, for which the Potency was 16.4 µM (active).

On to `O=C(N/N=C/c1cccnc1)c1cc2ccccc2cc1O`, for which the Potency entry is “inactive”.

With `O=S(=O)(NCCCN1CCOCC1)c1ccc(F)c(Cl)c1`, the Potency result is “inactive”.

Regarding `Cc1ccc(C)c(NC(=O)C2CCCN2C(=O)OC(C)(C)C)c1` (stereo not drawn), the Potency result was “inactive”.

On to `COc1cc(C(=O)NN(CCC#N)C2=NS(=O)(=O)c3ccccc32)cc(OC)c1OC`, for which the Potency result is “inactive”.

For the compound `O=C(NCc1ccccc1)C1CNCC(C(=O)NCc2ccccc2)C1` (stereo not drawn), the Potency result was “inactive”.

For the compound `CCOc1ccccc1NC(=O)Cn1c(=O)n(Cc2ccccc2)c(=O)c2c(C)c(C(=O)N(C)C)sc21`, the Potency result is “inactive”.

Take `Nc1nc(SCC(=O)NCCN2CCOCC2)nc2sc3c(c12)CCC3`: the Potency result was “inactive”.

With `C[C@@H]1CC[C@]2(O[C@@H](CCO)C[C@H](O)[C@H]2O)O1`, the Potency entry was “inactive”.

Consider `N=c1n(CCc2ccccc2)c2ccccc2n1Cc1ccccc1F`, for which the Potency was 5.17 µM (active).

For `O=C1NC(=O)C(c2ccc(Cl)cc2)N1` (stereo not drawn), the Potency result is “inactive”.

As to `O=C(NCc1ccccc1Cl)NC(=O)c1csc([N+](=O)[O-])c1`, the Potency result is “inactive”.

As for `COc1ccc(/C=C(/NC(=O)c2ccco2)C(=O)Nc2ccc(C(C)=O)cc2)cc1`, the Potency result was “inactive”.

In the case of `COc1ccccc1C(=O)NCCC(=O)N(C)Cc1cccnc1`, the Potency entry was “inactive”.

For `C#Cc1ccc(NC(=O)C2(C)CCN2C(=O)Cc2ccc(-c3ccccc3)cc2)cc1` (stereo not drawn), the Potency is 20.6 µM (active).

On to `CN(C)c1ncc2nc(-c3ccc(F)cc3)c(=O)n(Cc3ccc(F)cc3)c2n1`, for which the Potency entry is “inactive”.

With `Cc1nc2c(ncn2-c2ccccc2)c(=O)n1NC(=O)CN1CCCC1`, the Potency result is “inactive”.

Regarding `CCc1ccccc1N(CC(=O)NCCSCc1ccco1)S(C)(=O)=O`, the Potency result was “inactive”.

As for `CC(C)N1C[C@@H](NCc2ccccc2O)C[C@H]1C(=O)N1CCN(c2cccc(C(F)(F)F)c2)CC1`, the Potency was 18.4 µM (active).

For `C/C(=N\NC(=S)NC1CCCCC1)c1ccc(C)o1`, the Potency was 23.1 µM (active).

For `CS(=O)(=O)N1CCc2cc(C(=O)Nc3ccccc3Br)ccc21`, the Potency entry was “inactive”.

Consider `CC(=O)N1c2ccc(S(=O)(=O)N3CCCC(C(=O)Nc4cccc(F)c4)C3)cc2CC1C` (stereo not drawn), for which the Potency is 29.1 µM (active).

`Cc1cc(C)cc(NS(=O)(=O)c2ccc(-c3cc(C)no3)s2)c1`: the Potency was 2.59 µM (active).

As to `CC1CCCC(NC(=O)c2cc(S(=O)(=O)N3CCCCC3)ccc2Cl)C1C` (stereo not drawn), the Potency was 25.9 µM (active).

For the compound `CCn1c(SCC(=O)NCc2ccco2)nnc1-c1ccc(N)cc1`, the Potency result is “inactive”.

Regarding `COc1ccc(-n2c(SC)nc(O)cc2=O)cc1`, the Potency entry was “inactive”.

Take `O=C(CN1CCN(S(=O)(=O)c2ccc(Cl)s2)CC1)NCc1ccc(Cl)cc1`: the Potency entry is “inactive”.

On to `O=C(O)C1C2C=CC(O2)C1C(=O)NCCc1cccc(Cl)c1` (stereo not drawn), for which the Potency result was “inactive”.

Take `CCCCNC(=O)CSc1nnc(-c2ccco2)n1C`: the Potency result was “inactive”.

On to `COC(=O)C1=C(C)N(c2ccc(C)cc2)/C(=C/c2ccc(O)cc2)C1=O`, for which the Potency was 20.6 µM (active).

Consider `COC(=O)C1=CO[C@@H](O[C@@H]2O[C@H](CO)[C@@H](O)[C@H](O)[C@H]2O)C2C1C[C@H](O)[C@@H]2C` (stereo partly drawn), for which the Potency entry was “inactive”.

For the compound `O=C(COC(=O)Cc1ccccc1F)NCCc1ccccc1`, the Potency result was “inactive”.

For `COc1cc(NC(=O)C2CCN(c3cnccn3)CC2)cc(OC)c1`, the Potency entry is “inactive”.

Consider `CCc1cccc(NC(=O)C2CCCN(S(=O)(=O)c3ccc4[nH]c(=O)ccc4c3)C2)c1` (stereo not drawn), for which the Potency entry is “inactive”.

For `CCn1c(SCC(=O)N2CCCC2=O)nc2ccccc21`, the Potency result was “inactive”.

In the case of `CN(Cc1nc2ccccc2s1)C(=O)c1ccc(F)cc1`, the Potency result is “inactive”.

Turning to `CCC(Cc1ccccc1)NC(=O)C1CCCCC1` (stereo not drawn), the Potency result is “inactive”.

In the case of `CN(c1ccccc1)S(=O)(=O)c1cccc(NC(=O)Cc2ccc(Cl)cc2)c1`, the Potency is 23.1 µM (active).

On to `CCCCC(=O)Nc1ccccc1N1CCN(c2ccc(F)cc2)CC1`, for which the Potency is 16.4 µM (active).

Regarding `O=C1CCN(CCCc2ccccc2)CCN1CCO`, the Potency result was “inactive”.

On to `CCOC1=C2[C@H]([C@H]3C(=O)N(c4ccccc4)C(=O)[C@H]3C1)[C@@H](c1ccccc1)N(S(=O)(=O)c1ccc(C)cc1)[C@H]2c1ccccc1`, for which the Potency entry is “inactive”.

In the case of `O=C(c1cc(=O)c2ccccc2o1)N1CCN(c2ccccc2)CC1`, the Potency result was “inactive”.

With `CCCCn1c(N)c(N(CC(C)C)C(=O)c2cccc(S(=O)(=O)N3CCN(C(C)=O)CC3)c2)c(=O)[nH]c1=O`, the Potency entry was “inactive”.

Consider `CCOC(=O)c1c(C)n(S(=O)(=O)c2ccc(C)cc2C)c2ccc(NS(=O)(=O)c3ccc(C)cc3C)cc12`, for which the Potency was 20.6 µM (active).

With `CC(=O)c1ccc(NC(=O)C(C)N(C)CC(=O)Nc2ccccc2Cl)cc1` (stereo not drawn), the Potency result was “inactive”.

As to `COCc1c(C(=O)NC2CCCCC2)cnn1-c1nccc(-c2ccccc2OC)n1`, the Potency result was “inactive”.

Consider `Cc1ccc(CN2C(=O)N/C(=C/c3cc(C)n(-c4ccccn4)c3C)C2=O)cc1`, for which the Potency is 23.1 µM (active).

Consider `CCC(Oc1ccccc1)C(=O)OCC(=O)Nc1c(C)nn(-c2ccccc2)c1C` (stereo not drawn), for which the Potency result was “inactive”.

As for `O=C(Nc1ccc(-c2nc3cc(NC(=O)c4ccccc4Cl)ccc3o2)cc1)c1ccccc1Cl`, the Potency was 2.91 µM (active).

`C/C=C1\C2C=C(C)CC1(N)c1ccc(=O)[nH]c1C2` (stereo not drawn): the activity change, negative = growth inhibition is -12.4% [at 92.5 µM].

In the case of `O=C(c1cccc(S(=O)(=O)Nc2ccccc2Cl)c1)N1CCN(C(=O)c2ccco2)CC1`, the Potency result is “inactive”.

Turning to `CCN(CC)CCOCCOc1ccc(Cl)c2ccccc12`, the Potency is 16.4 µM (active).

For `Cc1cc(/C=C2\SC(=O)N(C)C2=O)c(C)n1-c1cccc(C(=O)O)c1`, the Potency result is “inactive”.

`COc1ccc(-c2cc(NC=O)c3ncc(-c4ccccc4)n3c2)cc1OC`: the Potency was 8.2 µM (active).

For the compound `CN1CCN(S(=O)(=O)c2ccc(NC(=O)C3CCCO3)cc2)CC1` (stereo not drawn), the Potency entry is “inactive”.

`Cc1cc(C)n(-c2nnc(N3CCN(c4ccccc4)CC3)nn2)n1`: the Potency result is “inactive”.

For `CCC(=O)Nc1ccccc1C(=O)N1CCN(Cc2ccccc2)CC1`, the Potency entry is “inactive”.

Consider `CN(Cc1ccccc1)C(=O)COC(=O)/C=C/c1ccc2c(c1)OCO2`, for which the Potency result was “inactive”.

For `Cc1ccc2nc(-c3ccc(Br)cc3)cn2c1`, the Potency entry was “inactive”.

On to `CC(C)C[C@@H](CO)N1CCN(Cc2ccc(O)cc2)CCC1=O`, for which the Potency result was “inactive”.

As to `COc1ccccc1NC(=O)CSc1nnc(Cc2cccn2C)n1-c1ccc(F)cc1`, the Potency result was “inactive”.

In the case of `COc1ccc(S(=O)(=O)Nc2ccc3cn[nH]c3c2)cc1[N+](=O)[O-]`, the Potency entry is “inactive”.

As to `Cn1c2ccccc2c(=O)c2c(=O)n(Cc3ccco3)c(COc3ccccc3)nc21`, the Potency is 14.6 µM (active).

In the case of `COC(=O)c1ccc(C2NC(=O)NC(C)=C2C(=O)N(C)C)cc1` (stereo not drawn), the Potency entry was “inactive”.

As to `COC(C[C@H](O)CC(=O)COCc1ccccc1)OC`, the Potency result is “inactive”.

Consider `Cc1c(C(=O)NCc2ccccc2)cnn1-c1ccccc1`, for which the Potency result is “inactive”.

For the compound `CCC(C(=O)NC1CCCC1)N(C(=O)Cn1nnc(-c2ccc(C)o2)n1)c1ccc(OC)c(OC)c1` (stereo not drawn), the Potency entry is “inactive”.

Take `CCCN1CCN(CCCNC(=O)c2ccc3nc(Cc4ccccc4)oc3c2)CC1`: the Potency entry is “inactive”.

As for `COc1cccc(CNC(=O)C2CCC(CNS(=O)(=O)c3cccs3)CC2)c1` (stereo not drawn), the Potency result is “inactive”.

As to `CS(=O)(=O)N1CCN(c2ccc(C(=O)NC3C4CC5CC(C4)CC3C5)cc2[N+](=O)[O-])CC1` (stereo not drawn), the Potency was 23.1 µM (active).

For `CN(CC(=O)NCc1ccc(Cl)cc1)S(=O)(=O)c1cccs1`, the Potency result was “inactive”.

On to `CC(=O)c1cnc(SCC(=O)O)nc1C`, for which the Potency result is “inactive”.

Consider `Cc1ccsc1C(=O)OCC(=O)Nc1cccc(F)c1`, for which the Potency result was “inactive”.

Regarding `CC(=O)c1ccc(Oc2cc(C)nc(-n3nc(C)cc3C)n2)cc1`, the Potency was 0.58 µM (active).

In the case of `O=C(c1cc(COc2ccc(F)cc2F)on1)N1CCOCC1`, the Potency result was “inactive”.

With `Clc1ccccc1-c1cc(COc2ccc3ccccc3c2)no1`, the Potency entry was “inactive”.

Take `CCn1c(CNC(=O)c2ccccc2)nnc1SCC(=O)N1CCN(c2ccccc2)CC1`: the Potency result was “inactive”.

Take `Cc1nc2c(-c3ccccc3)c(C)[nH]n2c(=O)c1Cl`: the Potency entry is “inactive”.

On to `CCOC(=O)CSc1nc(C)cc2c1C(=O)OC2`, for which the Potency result was “inactive”.

With `CC[C@H]1OC(=O)[C@H](C)[C@@H](O[C@H]2C[C@@](C)(OC)[C@@H](O)[C@H](C)O2)[C@H](C)[C@@H](O[C@@H]2O[C@H](C)C[C@H](N(C)C)[C@H]2O)[C@](C)(O)C[C@@H](C)[C@@H]2N[C@@H](COCCOC)O[C@H]([C@H]2C)[C@]1(C)O`, the Potency entry is “inactive”.

As to `COc1ccc(F)cc1C(=O)COC(=O)c1n[nH]c(=O)c2ccccc12`, the Potency entry was “inactive”.

As to `CCOc1ccc(-n2c(SCC(=O)Nc3ccc(OC)cc3)nc3sc4c(c3c2=O)CCN(C)C4)cc1`, the Potency entry is “inactive”.

Values taken from PubChem BioAssay AID686978 (National Center for Advancing Translational Sciences (NCATS), 2013).
